Screening data (PubChem)
Only some compounds are listed: those with a hit (about 12% of all), similar ones and a draw of the others.
JMJD2A Tudor inh: qHTS Assay for Inhibitors of JMJD2A-Tudor Domain; Lysine-specific demethylase 4A (Homo sapiens), O75164; AlphaScreen JMJD2A-Tudor / H3K4me3 peptide binding; 4.4% of 390,000 active; Potency, µM (series often up to 114 µM), without a hit: top-dose activity change, negative = inhibition, usual class: inhibitors; note: % is set by controls: 0 for no effect and ±100 for the full control effect; nearly all actives have a fitted effect of over 50% in size
L3MBTL1 block: qHTS Assay for the Inhibitors of L3MBTL1; 0.66% of 230,000 active; Potency, µM (series often up to 57.1 µM), for the others: at the top dose activity, negative = inhibition, most hits filed as inhibitors; AlphaScreen L3MBTL1–H3K9me1 peptide binding; note: % is set by controls: 0 for no effect and ±100 for the full control effect; nearly all actives have a fitted effect of over 60% in size
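L3MBTL1 50 nM + b-AHA-H3(1-15)K9me1 75 nM, 30 min RT; compound added, 30 min RT; streptavidin donor/Ni-chelate acceptor beads 10 ug/mL each final, 30 min RT dark; AlphaScreen read.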
G9a inh: qHTS Assay for Inhibitors of Histone Lysine Methyltransferase G9a; G9a H3K9 monomethylation, AlphaScreen, 2 h; 8.8% of 350,000 active; AID 504332, 2011; Potency, µM (series often up to 102 µM), for the others: at the highest dose activity, negative = inhibition, most hits filed as inhibitors; note: % is set by controls: 0 for no effect and ±100 for the full control effect; nearly all actives have a fitted effect of over 75% in size
Target sequence (Q96KQ7 913-1193 limits assumed): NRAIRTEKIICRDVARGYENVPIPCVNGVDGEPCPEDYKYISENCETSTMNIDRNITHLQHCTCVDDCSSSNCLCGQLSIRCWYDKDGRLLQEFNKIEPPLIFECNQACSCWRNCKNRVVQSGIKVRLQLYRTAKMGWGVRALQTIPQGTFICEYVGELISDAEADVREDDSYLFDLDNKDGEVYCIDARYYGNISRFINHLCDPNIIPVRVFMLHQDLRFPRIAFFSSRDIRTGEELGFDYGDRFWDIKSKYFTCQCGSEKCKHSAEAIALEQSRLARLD
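G9a (20 nM) was preincubated 15 min with compound, then reacted 2 h at room temperature with 500 nM biotin-H3K9 peptide and 20 µM SAM. Monomethyl-H3K9 detected by AlphaScreen using anti-H3K9me1 antibody.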
HP1b chromo inh: HTS for Inhibitors of HP1-beta Chromodomain Interactions with Methylated Histone Tails; Chromobox protein homolog 1 (Homo sapiens), P83916; AlphaScreen HP1-beta / biotin-H3K9me3 peptide binding; Potency, µM (top dose mostly 114 µM), inactives show top-dose activity change, negative = inhibition, most hits filed as inhibitors; 0.56% of 390,000 active; AID 540317, 2011; note: nearly all actives have a fitted effect of over 70% in size
Target sequence (P83916 whole entry, looked up): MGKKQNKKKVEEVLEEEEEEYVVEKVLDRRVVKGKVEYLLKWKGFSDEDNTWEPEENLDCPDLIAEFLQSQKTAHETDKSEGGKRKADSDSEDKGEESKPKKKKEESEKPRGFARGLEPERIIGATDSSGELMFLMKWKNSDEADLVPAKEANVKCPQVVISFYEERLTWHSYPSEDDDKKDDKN
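AlphaScreen: HP1-beta (50 nM) preformed 30 min with biotin-H3(1-18)K9me3 peptide (50 nM) in PBS pH 7.4, 0.01% Tween-20. Compound added for 30 min at RT, then streptavidin donor/nickel chelate acceptor beads (10 ug/mL) for 30 min.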
Sfp inh: qHTS Assay for Inhibitors of Bacillus subtilis Sfp phosphopantetheinyl transferase (PPTase). Biochemical Sfp PPTase activity, qHTS. 4'-phosphopantetheinyl transferase ffp (Bacillus subtilis), Q9F4F7. Potency, µM, without a hit: largest response in the series, negative = inhibition, usual class: inhibitors. 3.5% of 310,000 active;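 note: the enzyme is Sfp with the accession as filed and its product quenches rhodamine fluorescence; 0% = enzyme reaction without inhibitor and -100% = no enzyme wells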
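With Hepes-Na pH 7.6 buffer containing 10 mM MgCl2, Sfp (15 nM) modified BHQ-2-YbbR (12.5 uM) using rhodamine-CoA (5 uM). Two reads 30 minutes apart at 525/598 nm yielded each well's rate.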
BAZ2B block: qHTS Assay for Inhibitors of BAZ2B; 4.4% of 360,000 active; Bromodomain adjacent to zinc finger domain protein 2B (Homo sapiens), Q9UIF8; AID 504333, 2011; AlphaScreen BAZ2B-H3K14Ac peptide displacement; Potency, µM (top dose mostly 114 µM), inactives show at the highest dose activity change, negative = inhibition, hits mostly inhibitors; note: % is set by controls: 0 for no effect and ±100 for the full control effect; nearly all actives have a fitted effect of over 60% in size
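Protein-peptide AlphaScreen: BAZ2B 50 nM, b-H3K14Ac 50 nM, 1x PBS pH 7.4 + 0.01% Tween-20. Preincubation 30 min RT; cpd 30 min RT (top 110 uM); beads 20 min RT, light-protected.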
Active calls of the source: *; ? = inconclusive; · = not tested or not shown; [ ] = another dose, or the depositor's remark. Calls come from the whole dose curve; as a rule, active = well fitted curve in the direction sought with a large enough effect; inconclusive = small, poorly fitted or top-dose-only effect, or another doubt; inactive = no such curve, though single readings can be large; an effect the other way counts as inactive or inconclusive. Potency is the fitted concentration of half-maximal effect.

SMILES	JMJD2A Tudor inh	L3MBTL1 block	G9a inh	HP1b chromo inh	Sfp inh	BAZ2B block
COc1ccc(-c2ccc3c(c2)S(=O)(=O)c2cccc(C(=O)N4CCN(C5CCCCC5)CC4)c2C3=O)cc1OC	79µM*	-1%	·	-11%	·	·
CCC(C)S(=O)(=O)c1oc(-c2cccs2)nc1S(=O)(=O)c1ccccc1 (stereo not drawn)	-20%	·	18µM*	47%	·	-8%
Nc1nc(CN2CCCCC2)cs1	-8%	1%	-50%[59 µM]	25%	18%	5%
Cn1nnnc1Sc1ncnc2scc(-c3cnc(N)nc3)c12	-14%	·	·	·	·	·
COc1ccc(C(=O)NCCS(=O)(=O)NCc2ccc3c(c2)OCO3)cc1	-10%	-6%	8%[0.501 µM]	9%	·	11%
O=C(NCC(c1ccco1)N1CCc2ccccc2C1)c1ccccc1 (stereo not drawn)	-17%	2%	7%	26%	·	0%
Cc1ccc(-c2nn(-c3ccccc3)cc2C2CC(c3cccs3)=NN2C(=O)CCCC(=O)O)cc1 (stereo not drawn)	71µM*	·	?	48%	-14%	79µM*
CCOC(=O)c1cnc(NCc2ccccc2OC)c2ccccc12	61%	·	57%[59 µM]	68%[57 µM]	·	120%
CC(C)c1ccc(NC(=O)[C@H](NC(=O)[C@@H]2Cc3ccccc3CN2)c2ccccc2)cc1	-18%	·	45µM*	48%	-15%	-28%
CCN(CC)c1nc(-c2nn[nH]n2)nc(N(CC)CC)n1	89µM*	-2%	?	23%	15%	4%
CN1/C(=C/C(=S)NC(=O)C2(C)CC2(Cl)Cl)C(C)(C)c2ccccc21 (stereo not drawn)	35µM*	-11%[11.4 µM]	?	18µM*	11%	20µM*
Oc1c(CN2CCCC(C(F)(F)F)C2)cc(Cl)c2ccccc12 (stereo not drawn)	-24%	·	40µM*	-2%	-12%	-29%
Cc1nc(CCN2C(=O)c3ccccc3C2=O)cs1	-7%	3%	?	-19%	79µM*	-4%
C=C1c2ccccc2NC(=O)N1c1ccc(C)cc1	-20%	·	8.9µM*	19%	0%	5%
COc1ccc(C2CC(=O)c3cc(-c4nc(-c5cccc([N+](=O)[O-])c5)cs4)c(=O)n(-c4cc(C)cc(C)c4)c3C2)cc1 (stereo not drawn)	-10%	·	-37%[59 µM]	18%	·	-10%
CCOc1cccc(-c2cc(C(=O)Nc3ccon3)c3ccccc3n2)c1	-25%	·	20µM*	18%	-5%	-5%
COc1ccc(CC(=O)Nc2ccc(-c3nc4ccccc4s3)c(C)c2)cc1OC	-12%	·	13%[59 µM]	21%	·	-4%
Cc1ccc(S(=O)(=O)CC(=O)Nc2nc3c(C)cc(C)cc3s2)cc1	-25%	·	-6%[59 µM]	23%	·	-14%
COC(=O)c1ccc2c(=O)n(CCCCCC(=O)O)c(=S)[nH]c2c1	50µM*	-2%	45µM*	42%	-11%	-28%
Cc1ccc(C)c(C(=O)NCCN(C)C)c1	2%	8%	11%[59 µM]	35%	17%	8%
COc1cc(-c2nn3c(-c4ccccc4)nnc3s2)cc(OC)c1OC	-21%	-2%	45µM*	23%	-4%	1%
CCOc1ccc(NC(=O)CN(C)C(=O)c2ccc3[nH]c4c(c3c2)CC(C)CC4)cc1OCC (stereo not drawn)	?	-19%	35µM*	?	·	?
CCNC(=O)CCSc1nc(C)cc(C)n1	?	?	3.5µM*	10%	32µM*	0%
CC(C)(C)C1CCC2(CC1)SCC(=O)N2c1ccccc1 (stereo not drawn)	-6%	-2%	21%	25%	10%	-28%[57.1 µM]
